KB-V1 MDR tox: kills drug-selected multidrug resistant KB-V1 cells. KB-V1 MDR cells viability, CellTiter-Glo, 72 h. hit rate 3.4% among 400,000. Potency, µM (titrated, usually from 46.1 µM), most hits filed as cytotoxic; note: nearly all actives have a fitted effect of over 60% in size
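Following 72 h at 37 degrees C with compound, KB-V1 cell viability was read by CellTiter-Glo luminescence, medium being phenol-red-free DMEM plus 10% FBS; concentration-response parameters came from normalized, curve-fitted qHTS data.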
SW480 rereplic: DNA re-replication induction in SW480 cells. SW480 DNA re-replication, Hoechst DNA content imaging, 48 h. Potency, µM (titrated, usually from 46.1 µM), hits mostly activators. hit rate 1.8% among 340,000. AID 624297; note: nearly all actives have a fitted effect of over 55% in size
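Cells (250 per well) received 23 nL compound or DMSO by pin tool and were kept 48 hr at 37 C, 5% CO2. Nuclei were then stained with Hoechst for 40 min and scanned for DNA content.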
ELG1 repair inh: inhibitors of ELG1-dependent DNA repair in HEK293T cells | HEK293T ELG1-luciferase reporter, luminescence, 16 h; DNA damage induced by 5-fluorouridine | AID 504467 | hit rate 2.3% among 330,000 | Potency, µM (doses to about 46.1 µM), actives largely listed as inhibitors; note: nearly all actives have a fitted effect of over 55% in size
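Reporter activity after DNA damage by 5-fluorouridine is monitored. Compound-treated cells incubate 16 hr at 37 °C, then ONE-Glo is added for 30 min before luminescence reading.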
MCF10A rereplic: inducers of DNA re-replication in MCF 10A breast cells; MCF 10A DNA re-replication, Hoechst nuclear intensity, 48 h; Potency, µM (top dose mostly 46.1 µM), most hits filed as activators; hit rate 2.9% among 350,000; note: nearly all actives have a fitted effect of over 50% in size
KB-3-1 tox: kills parental KB-3-1 adenocarcinoma cells; Potency, µM (series often up to 46.1 µM), usual class: cytotoxic; hit rate 1.4% among 400,000; KB-3-1 viability, CellTiter-Glo ATP luminescence, 72 h; note: nearly all actives have a fitted effect of over 60% in size
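Cytotoxicity measured as CellTiter-Glo luminescence after 72 h at 37 C. Compound titrations were pinned onto drug-naive KB-3-1 parental adenocarcinoma cells grown in DMEM with 10% FBS, and normalized data fitted to concentration-response curves.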
Numbers stand for hits; [ ] = another dose, or the depositor's remark. Shown are actives, neighbours in structure and some others; about 8.2% of the full set was active somewhere. Calls come from the whole dose curve; as a rule, active = well fitted curve in the direction sought with a large enough effect; inconclusive = small, poorly fitted or top-dose-only effect, or another doubt; inactive = no such curve, though single readings can be large; an effect the other way counts as inactive or inconclusive.

For COc1ccccc1CNC(=O)C(Cc1c[nH]c2ccccc12)NC(=O)OCc1ccccc1 (centres undefined) the results were KB-V1 MDR tox 18.4µM, SW480 rereplic inactive, ELG1 repair inh inconclusive, MCF10A rereplic inactive and KB-3-1 tox inconclusive.
`O=C(CSc1ncc(-c2ccccc2)[nH]1)Nc1ccccc1` gave KB-V1 MDR tox inactive, SW480 rereplic inactive, ELG1 repair inh inactive, MCF10A rereplic inconclusive and KB-3-1 tox inactive.
For CCc1nn2cc(C(=O)c3cc(C)ccc3O)cnc2c1-c1ccc(F)cc1 the results were KB-V1 MDR tox inconclusive, SW480 rereplic inactive, ELG1 repair inh inconclusive, MCF10A rereplic 18µM and KB-3-1 tox inactive.
Cc1cc(C)c(NC(=O)c2ccc(S(=O)(=O)N(C)C)cc2)c(C)n1 was read as KB-V1 MDR tox inactive, SW480 rereplic inconclusive, ELG1 repair inh inactive, MCF10A rereplic 18µM and KB-3-1 tox inactive.
`CCOc1cc2c3c(c1)C(C)CC(C)(C)N3C(=O)C2=O` (centres undefined) gave KB-V1 MDR tox 15µM, SW480 rereplic inconclusive, ELG1 repair inh inactive, MCF10A rereplic inconclusive and KB-3-1 tox inactive.
Screening CC(=O)Nc1ccc(N2CCCCC2)c(C(=O)Nc2cccc(C)c2)c1 returned KB-V1 MDR tox 7.3µM, SW480 rereplic inactive, ELG1 repair inh inconclusive, MCF10A rereplic inconclusive and KB-3-1 tox inactive.
`Cc1nc2ccccc2c2nc(NC(=O)Cc3ccccc3)nn12` gave KB-V1 MDR tox 18.4µM, SW480 rereplic inactive, ELG1 repair inh inactive, MCF10A rereplic inactive and KB-3-1 tox inconclusive.
For Cc1cc(NC(=O)c2cccc(S(=O)(=O)N3CCCCCC3)c2)n(-c2ccccn2)n1 the results were KB-V1 MDR tox inconclusive, SW480 rereplic inactive, ELG1 repair inh inactive, MCF10A rereplic inactive and KB-3-1 tox inactive.
For CCCC(=O)Nc1cccc(-c2nc3cc(C)c(C)cc3o2)c1C the results were KB-V1 MDR tox inactive and KB-3-1 tox inactive.
For CC(C)CNC(=O)c1cccc(NC(=O)c2ccc(Cl)c([N+](=O)[O-])c2)c1 the results were KB-V1 MDR tox 21µM, SW480 rereplic inactive, ELG1 repair inh inconclusive, MCF10A rereplic inconclusive and KB-3-1 tox inactive.
`COc1ccccc1C(=O)Nc1cc2c(cc1N1CCOCC1)n(C)c(=O)n2C` gave KB-V1 MDR tox inactive and KB-3-1 tox inactive.
`C[C@@H]1CN([C@@H](C)CO)C(=O)c2cc(Br)cnc2O[C@@H]1CN(C)C(=O)CN(C)C` gave KB-V1 MDR tox inactive and KB-3-1 tox inactive.
Screening COc1cc(-c2cc(N)n(S(=O)(=O)c3ccc(F)cc3)n2)cc(OC)c1OC returned KB-V1 MDR tox inconclusive, SW480 rereplic inactive, ELG1 repair inh inactive, MCF10A rereplic inactive and KB-3-1 tox inconclusive.
For CCCN(C(=O)/C=C/c1ccc(S(=O)(=O)N(CC)CC)cc1)C1CCS(=O)(=O)C1 (centres undefined) the results were KB-V1 MDR tox 23.1µM, SW480 rereplic inactive, ELG1 repair inh inactive, MCF10A rereplic inactive and KB-3-1 tox inactive.
`Cc1cc([N+](=O)[O-])ccc1NC(=O)Nc1ccc(F)cc1F` gave KB-V1 MDR tox 15µM, SW480 rereplic inactive, ELG1 repair inh inactive, MCF10A rereplic inconclusive and KB-3-1 tox inconclusive.
`O=C(C[n+]1cc(-c2ccc(Cl)cc2)n2c1CCCCC2)c1ccccc1` gave KB-V1 MDR tox inactive, SW480 rereplic inactive[9.22 µM], ELG1 repair inh inactive, MCF10A rereplic inconclusive and KB-3-1 tox inconclusive.
CN(C(=O)c1cc(S(=O)(=O)N2CCCCC2)c[nH]1)C1CCCCC1 was read as KB-V1 MDR tox inactive, SW480 rereplic inactive, ELG1 repair inh inactive, MCF10A rereplic inactive and KB-3-1 tox inactive.
CCCN(CCC)CCNC(=O)c1cc2c(=O)n(C)c3ccccc3c2n1C was read as KB-V1 MDR tox inactive, SW480 rereplic inactive, ELG1 repair inh inconclusive, MCF10A rereplic inconclusive and KB-3-1 tox inactive.
For CCC(=O)N1CCCC(C(=O)Nc2ccc3cn[nH]c3c2)CC1 (centres undefined) the results were KB-V1 MDR tox inactive and KB-3-1 tox inactive.
Screening O=C(c1ccc(-c2ccccc2Cl)o1)N1CCN(S(=O)(=O)c2cccs2)CC1 returned KB-V1 MDR tox 21µM, SW480 rereplic inactive, ELG1 repair inh inconclusive, MCF10A rereplic inconclusive and KB-3-1 tox inactive.
For COc1ccc(C(=O)Nc2ccccc2C(=O)NC(Cc2ccc(O)cc2)C(=O)NNC(=O)c2ccc(C)cc2)cc1 (centres undefined) the results were KB-V1 MDR tox inactive, SW480 rereplic inactive, ELG1 repair inh 8.2µM, MCF10A rereplic inactive and KB-3-1 tox inactive.

Screening data (PubChem)
